Data from PubChem BioAssay (NCATS).
Records with an inconclusive call do not appear. Calls of active or inactive are those of the source. Unless noted, calls come from the whole dose curve; as a rule, active = well fitted curve in the direction sought with a large enough effect; inconclusive = small, poorly fitted or top-dose-only effect, or another doubt; inactive = no such curve, though single readings can be large; an effect the other way counts as inactive or inconclusive.

Legend:
[1] = qHTS profiling of the MIPE4 collection as inhibitors of Plasmodium falciparum (3D7) proliferation (AID 743344; call rule not given here;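 note: scaled between DMSO vehicle wells and 0.29 µM artemisinin as full inhibition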); conditions: P. falciparum 3D7 in erythrocytes, SYBR Green DNA fluorescence, 72 h; at 28.5 µM unless noted
Summary of the method: (§1)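 Parasite DNA was quantified by SYBR Green I fluorescence (ex 485, em 535 nm) after overnight lysis in saponin/Triton buffer at room temperature. Cultures at 0.3% parasitemia and 2.5% hematocrit were first exposed to compound for 72 h at 37 C; signals were normalised to artemisinin (0.29 uM) and vehicle wells.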

[2] = qHTS profiling of the MIPE4 collection as inhibitors of Plasmodium falciparum (DD2) proliferation (AID 743345; call rule not given here); conditions: P. falciparum Dd2 in erythrocytes, SYBR Green DNA, 72 h; at 28.5 µM unless noted
Summary of the method: as §1

[3] = qHTS profiling of the MIPE4 collection as inhibitors of Plasmodium falciparum (DD2) proliferation (Rep 2) (AID 743346; call rule not given here); conditions: P. falciparum Dd2 in erythrocytes, SYBR Green DNA, 72 h; at 28.5 µM unless noted
Summary of the method: as §1

[4] = qHTS profiling of the MIPE4 collection as inhibitors of Plasmodium falciparum (HB3) proliferation (AID 743347; call rule not given here;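 note: plate controls were DMSO vehicle wells for no effect and artemisinin wells for full effect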); conditions: P. falciparum HB3 in erythrocytes, SYBR Green DNA, 72 h; at 28.5 µM unless noted
Summary of the method: as §1

[5] = High-throughput drug toxicity screening in the BPDCN cell line Gen2.2 (AID 1224824; call rule not given here;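 note: cells exposed to compounds for 48 h before reading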); conditions: Gen2.2 BPDCN cells; at 45.8 µM (top of the series) unless noted
Summary of the method: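 Gen2.2 cells (500/well) in phenol red-free RPMI with 10% FBS were exposed to compounds for 48 h at 37 °C, 5% CO2. Viability was read by CellTiter-Glo luminescence and normalized to DMSO (100%) and 9.2 uM bortezomib (0%).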

[6] = High-throughput drug toxicity screening in the BPDCN cell line Cal-1 (AID 1224825; call rule not given here); conditions: Cal-1 BPDCN cell viability, qHTS; at 45.8 µM (top of the series) unless noted
Summary of the method: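 Viability of the BPDCN line Cal-1 is measured as ATP-based luminescence (CellTiter-Glo) following 48 h incubation with compounds. Percent activity uses DMSO-treated wells as 100% and 9.2 uM bortezomib as 0%.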

[7] = qHTS assay for measurement of the activity of small molecule inhibitors on Zika virus induced Caspase-3 activity in human iPSC derived neural progenitor cells (hNPCs) (AID 1224857); note: nearly all actives have a fitted effect of over 65% in size; note: potency is the fitted concentration of half-maximal effect; for activity change, negative = inhibition: % of control where 0% means no effect
Summary of the method: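 Values are percent inhibition of virus-induced caspase-3/7 signal, scaled between uninfected cells and ZIKV-infected cells. Infection used 2 FFU/cell for 6 h after 1 h compound exposure.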

[8] = qHTS assay for measurement of the activity of small molecule inhibitors on Zika virus induced Caspase-3 activity in human astrocytoma cells (AID 1224859);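 note: plate controls were ZIKV-infected untreated cells for no effect and uninfected cells for full effect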
Summary of the method: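 Compound added 1 h pre-infection; ZIKV 2 FFU/cell on SNB-19 cells, 6 h, 37 C/5% CO2. Caspase-Glo 3/7 luminescence; values as % inhibition of ZIKV-induced caspase activity.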

[9] = qHTS Screen of the MIPE 4.0 Collection Against Ewings Sarcoma (TC71) (AID 1259253); note: nearly all actives have a fitted effect of over 40% in size; note: potency is the fitted concentration of half-maximal effect;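 for viability (% of DMSO): 100% = DMSO-treated cells and 0% = medium-only wells without cells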
Summary of the method: (§2)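 Compound titrations go onto adherent log-phase cells 4 h after seeding, incubate 48 h at 37C, then CellTiter-Glo luminescence reports viability relative to DMSO and cell-free controls.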

[10] = qHTS Screen of the MIPE 4.0 Collection Against Ewings Sarcoma (EW8) (AID 1259255); note: nearly all actives have a fitted effect of over 35% in size; note: potency is the fitted concentration of half-maximal effect;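 for viability: 100% = DMSO-treated cells and 0% = medium-only wells without cells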
Summary of the method: as §2

[11] = qHTS Screen of the MIPE 4.0 Collection Against Ewings Sarcoma (TC32) (AID 1259256); note: nearly all actives have a fitted effect of over 45% in size; note: potency is the fitted concentration of half-maximal effect;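 for viability (percent of control): 100% = DMSO-treated cells and 0% = medium-only wells without cells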
Summary of the method: as §2

[12] = P-glycoprotein substrates identified in KB-8-5-11 adenocarcinoma cell line, qHTS therapeutic library screen (AID 1346987); note: nearly all actives have a fitted effect of over 65% in size; note: potency is the fitted concentration of half-maximal effect; for activity change, negative = cytotoxicity: % is set by controls: 0 for no effect and ±100 for the full control effect
Summary of the method: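 In this qHTS, P-gp-rich KB-8-5-11 cells received library compounds across a concentration range. Viability was quantified by luminescence after 72 h at 37 degree C.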

[13] = qHTS Screen of the MIPE 4.0 Collection Against Ewings Sarcoma (RDES) (AID 1259252); note: nearly all actives have a fitted effect of over 35% in size; note: potency is the fitted concentration of half-maximal effect;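 for viability (percent of control): 100% = DMSO-treated cells and 0% = medium-only wells without cells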
Summary of the method: as §2

[14] = P-glycoprotein substrates identified in KB-3-1 adenocarcinoma cell line, qHTS therapeutic library screen (AID 1346986); note: nearly all actives have a fitted effect of over 60% in size
Summary of the method: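 Using luminescence to quantify ATP, parental and P-gp-overexpressing KB cells were compared after 72 h compound titration. KB-8-5-11 was also run with the P-gp inhibitor tariquidar.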

| Structure (SMILES) | parasite growth, % of DMSO control [1] | parasite growth remaining, % of DMSO control (lower = more inhibition) [2] | parasite growth, % of control (lower = inhibition) [3] | growth, % of control [4] | cell viability, % of control (lower = more cytotoxic) [5] | viability (% of control) [6] | Potency [7] | Potency [8] | Potency [9] | Potency [10] | Potency [11] | Potency [12] | Potency [13] | Potency [14] | activity change, negative = inhibition [7] | activity change, negative = inhibition [8] | viability (% of DMSO) [9] | viability [10] | viability (percent of control) [11] | activity change, negative = cytotoxicity [12] |
| --- | --- | --- | --- | --- | --- | --- | --- | --- | --- | --- | --- | --- | --- | --- | --- | --- | --- | --- | --- | --- |
| CCOC(=O)[C@H](CCc1ccccc1)N[C@@H](C)C(=O)N1[C@@H](C(=O)O)C[C@H]2CCC[C@@H]21 | 8.54% | 9.73% | 14.6% | 4.34% | 7.77% | 4.82% | inactive | inactive | 14.8 µM (active) | 18.7 µM (active) | 16.6 µM (active) | 10.5 µM (active) |  |  |  |  |  |  |  |  |
| O=C(Nc1cccc(Nc2ncc(Br)c(NCCc3cnc[nH]3)n2)c1)N1CCCC1 | 7.42% | 13.6% | 17.4% | 3.84% | 15.3% | 2.84% | inactive | inactive | 6.62 µM (active) | 0.235 µM (active) | 0.296 µM (active) |  | 7.43 µM (active) |  |  |  |  |  |  |  |
| CN1C(C(=O)Nc2ccccn2)=C(O)c2sc(Cl)cc2S1(=O)=O | 64.4% | 86.4% | 50.9% | 69.3% | 59.6% | 71.2% | inactive | inactive |  | 20.9 µM (active) | 5.26 µM (active) | inactive | 3.32 µM (active) |  |  |  |  |  |  |  |
| COc1cc(CCc2cc(NC(=O)c3ccc(N4C[C@@H](C)N[C@@H](C)C4)cc3)n[nH]2)cc(OC)c1 | 50.5% | 66.7% | 43.7% | 10.3% | 14% | 4.08% | inactive | inactive | 16.6 µM (active) | 16.6 µM (active) | 13.2 µM (active) |  | 18.7 µM (active) |  |  |  |  |  |  |  |
| O=C(NC1CC1)c1cccc(-c2ccc3c(NC(=O)C4CC4)n[nH]c3c2)c1 | 35.1% | 96.7% | 59.5% | 63.3% | 224% | 17.8% | inactive | inactive |  | 3.72 µM (active) | 1.32 µM (active) | inactive | 1.32 µM (active) |  |  |  |  |  |  |  |
| CN[C@H]1[C@@H](O)[C@@H]2O[C@@H]3O[C@H](C)CC(=O)[C@]3(O)O[C@@H]2[C@@H](NC)[C@H]1O | 6.52% | 85.6% | 19.2% | 6.56% | 9.59% | 5.36% | 16.6 µM (active) | inactive | 1.32 µM (active) | 1.32 µM (active) | 1.05 µM (active) | inactive |  | inactive |  |  |  |  |  |  |
| CC1(C)CC(O)CC(C)(C)N1[O] |  |  |  |  | 152% | 102% | inactive | inactive |  | inactive | inactive | inactive | inactive |  |  |  |  |  |  |  |
| C[C@H](O)[C@@H]1C(=O)N2C(C(=O)O)=C(S[C@@H]3CN[C@H](CNS(N)(=O)=O)C3)[C@@H](C)[C@@H]12 | 107% | 99.1% | 82.6% | 87.8% | 119% | 112% | inactive | inactive | inactive | inactive | inactive | inactive |  | inactive |  |  |  |  |  |  |
| C=CC1=C(C(=O)O)N2C(=O)[C@@H](NC(=O)C(=NO)c3csc(N)n3)[C@H]2SC1 | 92.8% | 95.1% | 103% | 68.4% | 116% | 105% | inactive | inactive |  | inactive | inactive | inactive | inactive |  |  |  |  |  |  |  |
| CC(C)(C)[N+]([O-])=Cc1ccc(S(=O)(=O)O)cc1S(=O)(=O)O | 102% | 92.1% | 85.8% | 63% | 133% | 111% | inactive |  | inactive | inactive | inactive | inactive | inactive |  |  |  |  |  |  |  |
| CNC(=O)c1cccc(-c2ccc3c(N4CCOC[C@H]4C)nc(N4CCOC[C@H]4C)nc3n2)c1 | 8.56% | 17.5% | 9.01% | 5.12% | 20.8% | 20.9% | inactive |  | 0.0662 µM (active) | 0.0935 µM (active) | 0.059 µM (active) | 0.0662 µM (active) | 0.0833 µM (active) |  |  |  |  |  |  |  |
| CC(C)(C)[C@H](NC(=O)c1ccc(N)c(Cl)c1)C(=O)N1CCC[C@@H]1C(=O)N[C@H](C#N)CC(=O)O | 160% [at 3.19 µM] | 110% [at 3.19 µM] | 108% [at 3.19 µM] | 588% [at 3.19 µM] | 14.9% [at 3.51 µM] | 25% [at 3.51 µM] |  |  |  |  |  |  |  |  | 12% [at 4.53 µM] (inactive) | 53% [at 4.53 µM] (inactive) | 134% [at 3.51 µM] (inactive) | 116% [at 3.51 µM] (inactive) | 127% [at 3.51 µM] (inactive) | 2.87% [at 5.11 µM] (inactive) |
| C[C@]12CCC(=O)C=C1[C@@H]1CC1[C@H]1[C@H]3[C@@H]4C[C@H]4[C@@]4(CCC(=O)O4)[C@@]3(C)CC[C@H]12 (some centres not stated) | 65.8% | 82.7% | 41.4% | 71.4% | 75.3% | 92.9% | inactive | inactive | inactive | inactive | inactive |  |  |  |  |  |  |  |  |  |
| c1coc(CNc2ncnc3nc[nH]c23)c1 |  | 26.3% |  |  | 90.9% | 102% | inactive |  | inactive | inactive | inactive | inactive | inactive |  |  |  |  |  |  |  |
